Six molecules from PubChem BioAssay (EPA / NIEHS) can be followed below.

The source made the active and inactive calls. Rule for the calls: active = hit-call score of the fitted dose curve at least 0.9, where 1 is the maximum; inactive = score below 0.9.

Holding throughout (settings): mRNA level, 48 h; actives raise or lower the signal
Read-out in one test: CYP2C9 (gene 1559)
Put plainly: LTEA_HepaRG_CYP2C9: Life Technologies and Expression Analysis (LTEA) Assay for CYP2C9 using HepaRG (AID 2283484). In short, it runs like this:
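Differentiated human HepaRG cells were exposed 48 h in serum-free induction medium to eight half-log concentrations up to 100 uM in 0.5% DMSO. CYP2C9 mRNA was measured by qRT-PCR, normalized to ACTB, GAPDH and POLR2A, and fitted bidirectionally against DMSO.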

Read-out in the next test: CYP2E1 (gene 1571)
Nature of the test: LTEA_HepaRG_CYP2E1: Life Technologies and Expression Analysis (LTEA) Assay for CYP2E1 using HepaRG (AID 2283485). In short, it runs like this: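 Human liver line HepaRG, plated 48 h, then serum-free induction medium + chemical x 48 h; 8-pt CRC from 100 uM, half-log, 0.5% DMSO, n=2. Readout: CYP2E1 mRNA qRT-PCR vs ACTB/GAPDH/POLR2A; bidirectional fit vs DMSO.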

Read-out in a further test: CYP4A11 (gene 1579)
Nature of the test: LTEA_HepaRG_CYP4A11: Life Technologies and Expression Analysis (LTEA) Assay for CYP4A11 using HepaRG (AID 2283486). The method, boiled down:
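CYP4A11 transcript levels were quantified by TaqMan qRT-PCR after HepaRG human liver cells were treated for 48 hours with test chemicals (top 100 uM, half-log dilutions, 0.5% DMSO). Gain or loss of signal was fitted relative to DMSO.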

Read-out in test [1]: Cytochrome P450 3A4 (Homo sapiens) (UniProt P08684)
Put plainly: LTEA_HepaRG_CYP3A4: Life Technologies and Expression Analysis (LTEA) Assay for CYP3A4 using HepaRG (AID 2283487). In short, it runs like this:
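In a human hepatic line (HepaRG), duplicate wells were treated 48 h with up to 100 uM chemical in half-log dilutions. Endpoint: CYP3A4 mRNA induction or loss relative to 0.5% DMSO vehicle, by qRT-PCR.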

Read-out in test [2]: DNA damage-inducible transcript 3 (DDIT3), DDIT3 (gene 1649)
Put plainly: LTEA_HepaRG_DDIT3: Life Technologies and Expression Analysis (LTEA) Assay for DNA damage-inducible transcript 3 (DDIT3) using HepaRG (AID 2283488). The method, boiled down: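 HepaRG plated 48 h, switched to serum-free induction medium, dosed 48 h (100 uM top, half-log, 8 pts, 0.5% DMSO, n=2); RNA isolated; DDIT3 by qRT-PCR; bidirectional curve fit vs DMSO.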

Read-out in test [3]: Pro-epidermal growth factor (Homo sapiens) (UniProt P01133)
Nature of the test: LTEA_HepaRG_EGF: Life Technologies and Expression Analysis (LTEA) Assay for Epidermal growth factor (EGF) using HepaRG (AID 2283489). In short, it runs like this: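 qRT-PCR readout of EGF transcript after 48 h chemical exposure of HepaRG cells; eight concentrations from 100 uM down in half-log steps, duplicate wells, 0.5% DMSO vehicle. Bidirectional curve fitting against DMSO baseline.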

Read-out in test [4]: Early growth response protein 1 (EGR1) transcription factor, EGR1 (gene 1958)
Put plainly: LTEA_HepaRG_EGR1: Life Technologies and Expression Analysis (LTEA) Assay for Early growth response protein 1 (EGR1) transcription factor using HepaRG (AID 2283490). In short, it runs like this: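 Differentiated human HepaRG cells in serum-free induction medium were exposed in duplicate for 48 h to eight concentrations (top 100 uM, half-log steps) in 0.5% DMSO. EGR1 mRNA was quantified by qRT-PCR, normalized to ACTB, GAPDH and POLR2A, and fitted bidirectionally versus DMSO.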

Read-out in test [5]: Ezrin (EZR), EZR (gene 7430)
Nature of the test: LTEA_HepaRG_EZR: Life Technologies and Expression Analysis (LTEA) Assay for Ezrin (EZR) using HepaRG (AID 2283491). The method, boiled down:
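Gain or loss of EZR mRNA is scored relative to 0.5% DMSO in human HepaRG cultures treated 48 h with test chemicals in duplicate, eight half-log concentrations from 100 uM.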

Read-out in the next test: CYP3A5 (gene 1577)
Put plainly: LTEA_HepaRG_CYP3A5: Life Technologies and Expression Analysis (LTEA) Assay for CYP3A5 using HepaRG (AID 2283493). The method, boiled down:
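HepaRG plated 48 h, switched to serum-free induction medium, chemicals added 48 h (max 100 uM, half-log, 0.5% DMSO). RNA isolated; CYP3A5 by TaqMan qRT-PCR. Gain/loss vs DMSO.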

Read-out in test [6]: Fatty Acid-Binding Protein 1 (FABP1), FABP1 (gene 2168)
Put plainly: LTEA_HepaRG_FABP1: Life Technologies and Expression Analysis (LTEA) Assay for Fatty Acid-Binding Protein 1 (FABP1) using HepaRG (AID 2283494). In short, it runs like this:
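Differentiated human HepaRG cells were exposed in duplicate for 48 h in serum-free induction medium to 8-point half-log concentration series topping at 100 uM in 0.5% DMSO. FABP1 mRNA measured by TaqMan qRT-PCR, normalized to ACTB/GAPDH/POLR2A; bidirectional fit versus DMSO.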

Read-out in test [7]: Cytochrome P450 4A22 (Homo sapiens) (UniProt Q5TCH4)
Put plainly: LTEA_HepaRG_CYP4A22: Life Technologies and Expression Analysis (LTEA) Assay for Cytochrome P450 4A22 (CYP4A22) using HepaRG (AID 2283495). In short, it runs like this:
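HepaRG, 48 h post-plating -> serum-free induction medium; dosed 48 h, duplicate, 8 conc. (100 uM top, half-log), 0.5% DMSO. Readout: CYP4A22 mRNA by qRT-PCR, ACTB/GAPDH/POLR2A normalization; gain/loss fit relative to DMSO.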

Read-out in test [8]: Cytochrome P450 7A1 (Homo sapiens) (UniProt P22680)
Put plainly: LTEA_HepaRG_CYP7A1: Life Technologies and Expression Analysis (LTEA) Assay for Cytochrome P450 7A1 (CYP7A1) using HepaRG (AID 2283496). The method, boiled down: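 HepaRG cells plated 48 h, then switched to serum-free induction medium and exposed in duplicate for 48 h to 8-point half-log series from 100 uM in 0.5% DMSO. CYP7A1 mRNA by qRT-PCR (TaqMan), normalized to ACTB/GAPDH/POLR2A; bidirectional fit versus DMSO.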

Read-out in test [9]: Glutathione S-Transferase (GSTA2), GSTA2 (gene 2939)
Nature of the test: LTEA_HepaRG_GSTA2: Life Technologies and Expression Analysis (LTEA) Assay for Glutathione S-Transferase (GSTA2) using HepaRG (AID 2283497). The method, boiled down:
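Human HepaRG cells, plated 48 h, then exposed in serum-free induction medium for 48 h to eight half-log concentrations up to 100 uM in 0.5% DMSO, duplicate. GSTA2 mRNA by qRT-PCR, normalized to ACTB/GAPDH/POLR2A; bidirectional fit versus DMSO.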

Read-out in test [10]: Glutamate-cysteine ligase catalytic (GCLC), GCLC (gene 2729)
Put plainly: LTEA_HepaRG_GCLC: Life Technologies and Expression Analysis (LTEA) Assay for Glutamate-cysteine ligase catalytic (GCLC) using HepaRG (AID 2283498). The method, boiled down:
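Differentiated human HepaRG cells, plated 48 h then switched to serum-free induction medium, were exposed in duplicate for 48 h to 8 half-log concentrations topping at 100 uM in 0.5% DMSO. GCLC mRNA was quantified by qRT-PCR against ACTB, GAPDH and POLR2A.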

Read-out in test [11]: growth arrest and DNA damage 45 (GADD45G), GADD45G (gene 10912)
Nature of the test: LTEA_HepaRG_GADD45G: Life Technologies and Expression Analysis (LTEA) Assay for growth arrest and DNA damage 45 (GADD45G) using HepaRG (AID 2283499). In short, it runs like this:
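HepaRG, 48 h exposure, top 100 uM, half-log 8-point series, 0.5% DMSO vehicle, duplicates. Readout: GADD45G transcript by qRT-PCR (Fluidigm array), housekeeping-normalised (ACTB/GAPDH/POLR2A). Bidirectional curve fit vs DMSO baseline.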

Read-out in test [12]: Glutamate-cysteine ligase regulatory (GCLM), GCLM (gene 2730)
Nature of the test: LTEA_HepaRG_GCLM: Life Technologies and Expression Analysis (LTEA) Assay for Glutamate-cysteine ligase regulatory (GCLM) using HepaRG (AID 2283500). The method, boiled down:
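Cells were plated, cultured 48 h, switched to serum-free induction medium, then dosed in duplicate for 48 h at eight half-log concentrations up to 100 uM. RNA was then profiled by qRT-PCR; gain or loss versus DMSO was fitted.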

Read-out in test [13]: Heat shock 70 kDa protein 1 (HSPA1A), gene 3303
Put plainly: LTEA_HepaRG_HSPA1A: Life Technologies and Expression Analysis (LTEA) Assay for Heat shock 70 kDa protein 1 (HSPA1A) using HepaRG (AID 2283502). The method, boiled down: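 Readout is HSPA1A transcript level by microfluidic qRT-PCR, normalized to three housekeeping genes and analysed for gain or loss of signal relative to 0.5% DMSO. Human HepaRG cultures received test chemicals for 48 h at up to 100 uM.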

Read-out in test [14]: Hypoxia-inducible factor 1-alpha (Homo sapiens) (UniProt Q16665)
Put plainly: LTEA_HepaRG_HIF1A: Life Technologies and Expression Analysis (LTEA) Assay for Hypoxia-inducible factor 1 (HIF1A) Trancription factor using HepaRG (AID 2283503). The method, boiled down: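 Differentiated HepaRG cells in serum-free induction medium exposed 48 h, in duplicate, to 8-point half-log series from 100 uM in 0.5% DMSO. HIF1A mRNA measured by TaqMan qRT-PCR, normalized to ACTB/GAPDH/POLR2A, fitted bidirectionally versus DMSO.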

Read-out in test [15]: Glutathione S-transferase M3 (GSTM3), GSTM3 (gene 2947)
Nature of the test: LTEA_HepaRG_GSTM3: Life Technologies and Expression Analysis (LTEA) Assay for Glutathione S-transferase M3 (GSTM3) using HepaRG (AID 2283501). The method, boiled down: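 qRT-PCR read-out of GSTM3 transcript, normalized to three housekeeping genes, from human HepaRG cells after 48 h chemical exposure. Eight-point half-log series, top 100 uM, 0.5% DMSO vehicle; gain or loss fitted relative to DMSO baseline.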

Read-out in test [16]: Cytochrome P450 3A7 (Homo sapiens) (UniProt P24462)
Put plainly: LTEA_HepaRG_CYP3A7: Life Technologies and Expression Analysis (LTEA) Assay for CYP3A7 using HepaRG (AID 2283492). In short, it runs like this:
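CYP3A7 transcript levels were read by TaqMan qRT-PCR on Fluidigm arrays after 48 h chemical exposure of human HepaRG cells, with housekeeping-gene normalisation. Eight half-log concentrations up to 100 uM in 0.5% DMSO were tested in duplicate.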

Hypoxia-inducible factor 1-alpha (Homo sapiens), sequence (Q16665 whole entry, looked up): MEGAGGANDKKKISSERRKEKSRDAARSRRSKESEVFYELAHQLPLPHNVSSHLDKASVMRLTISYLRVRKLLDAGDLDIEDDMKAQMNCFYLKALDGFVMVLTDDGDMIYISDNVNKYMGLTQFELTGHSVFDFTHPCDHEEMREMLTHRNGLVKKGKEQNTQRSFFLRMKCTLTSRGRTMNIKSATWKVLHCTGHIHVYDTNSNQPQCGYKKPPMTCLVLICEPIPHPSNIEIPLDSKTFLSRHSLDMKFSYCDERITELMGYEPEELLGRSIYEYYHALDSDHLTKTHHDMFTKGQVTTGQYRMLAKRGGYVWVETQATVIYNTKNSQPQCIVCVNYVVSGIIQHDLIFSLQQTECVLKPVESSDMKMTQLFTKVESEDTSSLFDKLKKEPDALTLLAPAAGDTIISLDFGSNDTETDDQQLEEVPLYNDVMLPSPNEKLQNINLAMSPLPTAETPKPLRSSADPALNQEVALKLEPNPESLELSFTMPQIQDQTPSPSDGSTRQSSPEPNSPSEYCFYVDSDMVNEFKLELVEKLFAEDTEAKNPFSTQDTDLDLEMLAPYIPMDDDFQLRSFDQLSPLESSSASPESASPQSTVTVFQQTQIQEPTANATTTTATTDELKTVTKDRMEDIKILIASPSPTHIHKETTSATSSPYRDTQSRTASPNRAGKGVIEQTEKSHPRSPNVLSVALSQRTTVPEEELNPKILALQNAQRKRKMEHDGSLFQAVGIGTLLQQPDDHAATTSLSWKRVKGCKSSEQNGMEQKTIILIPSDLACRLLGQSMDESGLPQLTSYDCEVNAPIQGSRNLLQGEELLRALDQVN
Cytochrome P450 3A4 (Homo sapiens), sequence (P08684 whole entry, looked up): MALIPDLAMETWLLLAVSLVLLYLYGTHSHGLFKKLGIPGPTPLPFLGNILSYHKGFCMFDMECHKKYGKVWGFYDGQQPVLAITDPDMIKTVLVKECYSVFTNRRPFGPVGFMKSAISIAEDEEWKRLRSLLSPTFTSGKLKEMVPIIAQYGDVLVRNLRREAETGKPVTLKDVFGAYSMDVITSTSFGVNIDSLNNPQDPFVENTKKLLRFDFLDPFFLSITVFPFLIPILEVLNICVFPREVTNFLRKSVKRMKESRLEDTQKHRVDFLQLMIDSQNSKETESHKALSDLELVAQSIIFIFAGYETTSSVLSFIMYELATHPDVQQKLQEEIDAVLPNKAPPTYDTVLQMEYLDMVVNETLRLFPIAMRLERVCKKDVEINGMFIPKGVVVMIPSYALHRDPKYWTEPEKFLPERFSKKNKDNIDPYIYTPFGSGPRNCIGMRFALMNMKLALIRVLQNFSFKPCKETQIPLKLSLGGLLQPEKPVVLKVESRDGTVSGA
Cytochrome P450 3A7 (Homo sapiens), sequence (P24462 whole entry, looked up): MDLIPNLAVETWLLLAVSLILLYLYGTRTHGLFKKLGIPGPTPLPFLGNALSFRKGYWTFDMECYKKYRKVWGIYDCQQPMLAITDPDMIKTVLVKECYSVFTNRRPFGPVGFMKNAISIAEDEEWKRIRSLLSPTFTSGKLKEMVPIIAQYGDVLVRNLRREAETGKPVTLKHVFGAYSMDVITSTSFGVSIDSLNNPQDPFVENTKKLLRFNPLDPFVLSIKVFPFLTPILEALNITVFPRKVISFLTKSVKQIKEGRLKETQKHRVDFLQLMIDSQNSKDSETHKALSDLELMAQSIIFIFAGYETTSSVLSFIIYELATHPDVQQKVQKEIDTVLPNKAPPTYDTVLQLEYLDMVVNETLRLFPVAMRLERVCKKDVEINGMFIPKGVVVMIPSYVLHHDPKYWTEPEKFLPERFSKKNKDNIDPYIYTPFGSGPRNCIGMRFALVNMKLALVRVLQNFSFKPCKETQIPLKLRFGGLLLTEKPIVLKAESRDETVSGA

For the molecule `c1ccc2c(c1)oc1ccccc12`, the call (in the test with CYP2C9 (gene 1559); with CYP2E1 (gene 1571); with CYP4A11 (gene 1579); in test [1]; in test [2]; in [3]) was inactive. The result (in test [4]; in test [5]; with CYP3A5 (gene 1577); in test [6]; in test [7]; in [8]) was inactive. In addition, the call in [9], in [10], in test [11], in test [12] and in test [13] was inactive.

Turning to `Clc1ccccc1Cl`, the molecule was called inactive (with CYP2C9 (gene 1559); in the test with CYP2E1 (gene 1571); in the test with CYP4A11 (gene 1579); in [1]; in test [2]; in test [3]). For the same molecule, the result (in test [4]; in test [5]; in the test with CYP3A5 (gene 1577); in test [6]; in [7]; in [8]) was inactive. Besides, the molecule was classed as inactive in test [9], in test [10], in test [11], in [12] and in [13].

Regarding `CC(C)(OOC(C)(C)c1ccccc1)c1ccccc1`, the outcome (with CYP2C9 (gene 1559); with CYP4A11 (gene 1579); in test [2]; in [3]; in test [4]; in [5]) was inactive. In addition, the outcome (with CYP3A5 (gene 1577); in test [6]; in test [7]; in test [8]; in test [9]; in test [10]) was inactive. The result in test [11], in [12], in [13] and in [14] was inactive. The results for the half-maximal activity concentration (AC50) (in the test with CYP2E1 (gene 1571); in test [1]) were 35.1 µM (active) and 23.9 µM (active), respectively.

As for `C1=Cc2cccc3cccc1c23`, the outcome (with CYP2C9 (gene 1559); in the test with CYP4A11 (gene 1579); in test [1]; in test [2]; in test [3]; in test [4]) was inactive. In addition, the outcome (in [5]; in the test with CYP3A5 (gene 1577); in test [6]; in test [7]; in test [8]; in [9]) was inactive. In addition, the molecule was classed as inactive in test [10], in [11], in [12], in test [15], in [13] and in test [14].

For the molecule `Clc1ccc(C(c2ccc(Cl)cc2)C(Cl)(Cl)Cl)cc1`, the AC50 (commonly the concentration at which the activity in the assay is half-maximal) with CYP2C9 (gene 1559) was 0.549 µM (active); in the test with CYP2E1 (gene 1571), 50 µM (active); with CYP4A11 (gene 1579) it was 50 µM (active); in test [2] it was 50 µM (active); in [5], 50 µM (active); in test [6], 50 µM (active). For the same molecule, the results for the AC50 in [7], in [11] and in test [13] were 50 µM (active), 16.7 µM (active) and 23.3 µM (active), respectively. The molecule was called inactive in [3], in test [4], in test [8], in [9], in test [10] and in test [12]. Also, the molecule was classed as inactive in test [15] and in [14].

With `COC(=O)Nc1nc2ccccc2[nH]1`, the molecule was classed as inactive (with CYP2C9 (gene 1559); in the test with CYP2E1 (gene 1571); with CYP4A11 (gene 1579); in test [2]; in test [3]; in test [4]). In addition, the outcome (in test [5]; in test [16]; with CYP3A5 (gene 1577); in [6]; in test [7]; in test [8]) was inactive. The molecule was classed as inactive in [9], in [10], in [11], in test [12], in test [15] and in test [13].
